# Hits are enriched below; roughly 5.3% of the tested compounds scored in any of these assays.
# VACV Venus inh: vaccinia inhibition (Venus reporter) | Vaccinia virus Venus reporter expression, fluorescence | Potency, µM (titrated, usually from 36.5 µM), for inactives: top-dose activity change, negative = inhibition, actives largely listed as inhibitors | hit rate 0.46% among 330,000 | AID 720580; calls by dose curve; tested in A549 cells; also: nearly all actives have a fitted effect of over 30% in size
# HCV inhibitor: HCV inhibition. Huh7.5.1 HCVcc-Cre infection, luciferase reporter, 44 h. Potency, µM (highest dose often 41.8 µM), without a hit: at the highest dose activity change, negative = inhibition, usual class: inhibitors. hit rate 3.4% among 340,000. AID 651820; active = well fitted inhibition curve with a large enough effect; inconclusive = small, poorly fitted or top-dose-only effect, or another doubt; inactive = no such curve, though single readings can be large or run the other way
#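 Seed cells (1,000/well) for 4 h; treat with compound and infect with HCVcc-Cre, moi about 0.5. Incubate 44 h, then detect luciferase activity.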
# MARV entry inh: inhibitors of Marburg virus binding or cell entry. Marburg virus pseudotyped entry inhibition, cell reporter. Potency, µM (series often up to 37.8 µM), without a hit: at the highest dose activity change, negative = inhibition, most hits filed as inhibitors. hit rate 1.8% among 300,000; calls by dose curve; tested in HEK293 cells
# Vaccinia mCherry: inhibitors of vaccinia virus infection (mCherry reporter signal) | Vaccinia virus mCherry reporter infection, fluorescence | Potency, µM (titrated, usually from 36.5 µM), inactives show at the highest dose activity change, negative = inhibition, hits mostly inhibitors | hit rate 0.63% among 310,000 | AID 720579; calls by dose curve; tested in A549 cells; also: nearly all actives have a fitted effect of over 35% in size
# LASV entry inh: blocks Lassa virus binding to or entry into cells; Lassa virus pseudotype entry inhibition, cell reporter; Potency, µM (top dose mostly 37.9 µM), without a hit: at the highest dose activity change, negative = inhibition, most hits filed as inhibitors; hit rate 1.2% among 300,000; calls by dose curve; tested in HEK293 cells; also: nearly all actives have a fitted effect of over 50% in size
# FMDV antiviral: foot and mouth disease virus antiviral activity. hit rate 1.2% among 410,000. Potency, µM (series often up to 57.9 µM), without a hit: at the top dose activity change, negative = inhibition, most hits filed as inhibitors. FMDV antiviral cell-based qHTS; calls by dose curve; tested in HEK293T cells; also: read-out not given here; nearly all actives have a fitted effect of over 45% in size
# Active calls of the source: *; i = inactive; ? = inconclusive; . = no result given; [ ] = another dose, or the depositor's remark. % is scaled to controls: 0 for no effect and ±100 for the full control effect; potency is read from the fitted curve at half-maximal effect.
SMILES,VACV Venus inh,HCV inhibitor,MARV entry inh,Vaccinia mCherry,LASV entry inh,FMDV antiviral
CNCc1ccccc1Sc1cccc2ccccc12,-27%,?,?,-19%,?,0%
CCOC(=O)c1[nH]c2ccc(Br)cc2c1NC(=O)CCN1CCN(C(=O)OCC)CC1,-7%,-24%,-4%,-12%,-1%,-25%
COc1ccc(C)cc1Cn1nnc2ccccc21,-14%,1%,.,-7%,.,4%
CCSc1nc(-c2ccccc2)nc(C(Cl)Cl)n1,10µM*,?,.,?,.,-17%
C[C@H](NC(=O)c1nc[nH]c1C(=O)NCc1ccc(CNC(=O)OC(C)(C)C)cc1)c1ccccc1,?,7.1µM*,.,?,.,32µM*
COC(=O)c1ccc(-c2cccc3c2OC(CNC(=O)/C=C/c2ccc(OC)c(OC)c2)C3)nc1 (configuration not stated),-26%,.,.,-26%,.,-4%
Cn1cc(CNCc2ccccc2OCC(O)CN2CCc3ccccc3C2)cn1 (configuration not stated),-21%,11µM*,?,-15%,-2%,6%
COc1ccc(/C=C/C(=O)c2ccc3c4c(cccc24)CC3)cc1OC,?,?,?,?,?,18µM*
C[N+](C)(C)CCC(=O)c1cccc2ccccc12,?,.,4.5µM*,?,.,-20%
CN(C)c1nc(-c2ccccn2)nnc1-c1ccccc1,?,?,?,8.9µM*,?,-2%
CC(=O)N1CCCc2cc(S(=O)(=O)N3CCCC(C(=O)Nc4ccc(C)c(F)c4)C3)ccc21 (configuration not stated),-16%,.,.,-11%,-25%[46.1 µM],?
O=[N+]([O-])c1ccc(N/N=C/c2sc(N3CCOCC3)nc2-c2ccccc2)c(S(=O)(=O)Nc2ccc(Cl)cc2)c1,.,2.5µM*,.,.,.,?
COC(=O)C1=C(C(=O)OC)[C@@H]2N(C)c3ccccc3[C@@]23C[C@@H](C(=O)OC)N(C(=O)NC(C)(C)C)C3=N1,.,.,14%[14.2 µM],.,?,.
COc1cccc(CNC(=O)CCC2CCCN(C(=O)c3ccoc3)C2)c1 (configuration not stated),-10%,6%,-2%[46.1 µM],i,0%[46.1 µM],25%
Nc1nc(SCc2ccc(Cl)cc2Cl)nc2nc3c(cc12)CCCC3,?,8.9µM*,?,?,?,-19%
COc1ccc(N2CCN(CCCNS(=O)(=O)c3c(C)noc3/C=C/N(C)C)CC2)cc1,.,7.9µM*,-8%,.,.,.
CC(C)(C)n1ncc2c(=O)n(Cc3cccc(Cn4cnc5c(cnn5C(C)(C)C)c4=O)c3F)cnc21,.,.,.,.,.,11µM*
NS(=O)(=O)c1ccc(NC(=O)/C=C/c2cccc(Cl)c2)cc1,.,11µM*,-6%,.,1%,-5%
COc1ccc(NC(=O)Cn2c(=O)cc(C)c3c(C)nn(C)c32)cc1,-20%,.,.,-10%,-6%[46.1 µM],0%
CCN(CC)C(=O)c1cccc(-c2csc(C(O)c3ccc(OC)cc3)n2)c1 (configuration not stated),-2%,.,.,i,.,?
CC(=O)Nc1ccc(NC(=O)c2ccc3sc([C@H]4C[C@H](O)[C@@H](CO)O4)nc3c2)cc1,0%,.,.,i,.,-11%
Cc1ccc(C)c(Cn2cnc3c(cnn3C(C)(C)C)c2=O)c1,-18%,?,?,.,6.3µM*,0%
C=CC[n+]1c(-c2ccc(C)cc2)csc1Nc1ccc(NC(C)=O)cc1,.,-27%,6.5µM*,.,2.3µM*,?
COCCN1C(=O)NC(c2ccccc2)C(C(=O)OC)=C1C (configuration not stated),.,.,8%[14.2 µM],.,.,.
C/C(=N\Nc1nc(N2CCCCC2)nc(N2CCOCC2)n1)c1cccs1,-6%,10µM*,-8%[46.1 µM],-5%,11%,-11%
SMILES,VACV Venus inh,HCV inhibitor,MARV entry inh,Vaccinia mCherry,LASV entry inh,FMDV antiviral
COC(=O)[C@@]1(C=C2c3ccc(OC)cc3[C@@H](OC)[C@@H]2C)[C@@H]2C=CC[C@@H]21,.,.,-11%[14.2 µM],.,.,.
N#CC1=C(N)Oc2cc(N)ccc2C1c1cccnc1 (configuration not stated),-26%,-12%,16µM*,-19%,-1%,-21%
Cc1csc(C(C)N(C)C(=O)c2cnn(-c3nccc(-c4cc(C)sc4C)n3)c2C)n1 (configuration not stated),-5%,.,.,-14%,.,48%
COc1cc(=O)n2c(c1C(=O)NC(C)c1ccco1)CCN(Cc1cc3ccccc3o1)CC2 (configuration not stated),12%,.,.,-8%,.,1%
Cc1nn(-c2ccccc2)c(C)c1/C=N/NC(=O)c1cc(C(C)(C)C)[nH]n1,?,?,4.5µM*,.,?,0%
COCCNC(=O)c1c(N)n(-c2cccc(C)c2)c2nc3ccccc3nc12,-13%,11µM*,?,.,-26%,0%
CCCCCCCCN1[C@@H](CC(=O)O)c2ccc(/C=C/C(=O)O)cc2S1(=O)=O,-10%,.,.,i,.,.
O=C(NNC(=O)c1ccc(O)c(Cl)c1)c1cccc(S(=O)(=O)N2CCOCC2)c1,-2%,13%,10µM*,-12%,-20%,-1%
COc1ccc(-c2cc(=O)c3c(OC)c(OC)c(OC)c(OC)c3o2)cc1,-10%,10µM*,.,-18%,.,0%
Cc1ccc(Cn2nnc3c(=O)[nH]c(C4CCN(S(=O)(=O)c5cc(C)ccc5C)CC4)nc32)cc1,?,?,?,-13%[1.46 µM],14µM*,?
CCCCc1c(Cc2cccc(F)c2)ncn1CCc1ccccc1OC,-16%,.,.,-14%,.,32µM*
N#Cc1cn(C2OC(CO)C(O)C2O)c2ncnc(N)c12 (configuration not stated),?,?,?,?,0.63µM*,14%
O=C(CN1Cc2ccccc2OC(c2ccccc2)C1)NCc1cccnc1 (configuration not stated),-5%,.,.,-11%,.,54%
Cc1cc(C)cc(NC(=O)N2CCC(N3CCCCC3)CC2)c1,-1%,.,29%[46.1 µM],-2%,2%[46.1 µM],-23%
COc1cc2c(cc1OC)CN(C(=O)c1ccc(S(=O)(=O)N3CCCC3)cc1)CC2,1%,-15%,.,-18%,.,11%
COc1ccc(Nc2nc(N)nc(CN3CCOCC3)n2)cc1,-13%,13%,-1%[46.1 µM],i,-6%,17%
Cc1cc(C)c(-n2c(SCc3nc4ccccc4s3)n[nH]c2=O)c(C)c1,-27%,-10%,?,-27%,?,35µM*
C=CCN1C(=O)/C(=C/c2cc(C)n(-c3cccnc3)c2C)C(=O)NC1=S,13%,25%,32%,-9%,1%,35µM*
COc1ccccc1N1CCN(CCCCNC(=O)c2ccc3ccccc3c2)CC1,-11%,?,8.9µM*,i,.,?
COc1cc(-c2ccc(N3C(c4ccsc4)=Cc4ccc(F)cc4C3c3c[nH]c4ccc(C#N)cc34)cc2)cc(OC)c1OC (configuration not stated),-10%,.,.,i,.,-11%
CCOC(=O)c1c(CN(C)C)n(-c2ccccc2)c2cc(Br)c(OC)cc12,?,7.9µM*,10µM*,0%,?,-19%
CCCN(Cc1ccccc1)C(=O)Nc1ccc2c(c1)nnn2C,4%,18%,?,-6%,2.6µM*,.
COc1ccccc1N=Nc1nc(-c2ccccc2)c(-c2ccccc2)[nH]1,15%,11µM*,?,i,?,-3%
CON(c1nc(Cl)nc(N(C)C)n1)S(=O)(=O)c1ccccc1Cl,?,2%,-1%,.,13µM*,?

# Screening results: PubChem, National Center for Advancing Translational Sciences (NCATS)
